Source: PubChem
Shown is part of a subset that was picked to be rich in hits.
VCAM1 TNFa pot – TNF alpha stimulated VCAM1 expression potentiation. HUVEC TNFa-stimulated VCAM-1 immunofluorescence, high-content imaging; scaled per plate to unstimulated/TNFa-only wells. activation, % at 2 µM. 93,000 tested, 0.19% active. AID 808;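 active = activation above the screen mean plus 3 SD, with well images confirming the hit on visual review, cut at about 28% in these data, passing the limit was not always enough; inconclusive = activation above that limit but images do not confirm it; inactive = activation not above that limit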;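 note: signal is the number of cytoplasmic VCAM-1 stained grains per positive cell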
VCAM1 pot confirm – potentiators of TNFa-induced VCAM1 expression, confirmation, imaging, HUVEC, triplicate retest | shares compounds with VCAM1 TNFa pot | activation, % at 2 µM | HUVEC TNFa-stimulated VCAM-1 immunofluorescence imaging | AID 1034 | 230 tested, under 10 active;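 active = activation above 30% in triplicate retests at 2 µM, then confirmed by visual review of the well images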;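 note: scaled per plate between unstimulated and TNFa-stimulated DMSO control wells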
Numbers without * were called inactive; u = inconclusive.

SMILES	VCAM1 TNFa pot	others
COc1ccc(-c2nc(C#N)c(NCCCN(C)C)o2)cc1OC	-96.6
C=CCNc1sc(C(=O)C2CC2)c(N)c1C#N	30.1*	VCAM1 pot confirm=-7.6
CC(=O)Oc1ccc2cc(-c3nc4ccccc4n3C)c(=O)oc2c1	48.3*	VCAM1 pot confirm=-14.6
COc1ccc(Cl)cc1NC(=O)COc1cccc(-n2cnnn2)c1	u	VCAM1 pot confirm=6.6
CC/C(=C\C(=O)c1ccncc1)Nc1ccc(Br)cc1	24.2
Cn1c(=O)[nH]c2sc3c(c2c1=O)CC(C)(C)OC3	7.4
Cc1cccc(NS(=O)(=O)c2ccc(C)c(C(=O)OCC(=O)Nc3cc(C)on3)c2)c1	-5.6
Cc1ccc(OCC(=O)NCc2ccco2)cc1C	-16.3
COc1cccc(N/C=C(\C#N)c2ccc(OCCCF)cc2)c1	0.0
N/C(=N\OC(=O)c1ccc(Br)cc1)c1ccccc1	57.8*	VCAM1 pot confirm=-14.7
O=C(O)C1CC=CCC1C(=O)N1CCCC1 (configuration not stated)	-82.2
c1ccc(COc2ccc(OCCCCN3CCCCC3)cc2)cc1	38.5*	VCAM1 pot confirm=-13.0
Cc1cc2n(n1)SC(Nc1cc(Cl)ccc1Cl)N2 (configuration not stated)	-20.8
COc1cccc(-c2nnc(SCCC(=O)O)n2C)c1	7.2
NC(=O)c1c(NC(NC(=O)c2ccco2)(C(F)(F)F)C(F)(F)F)sc2c1CCCC2	-16.6
O=C(CCCn1c(=O)c2ccccc2n(CC(=O)NCc2ccco2)c1=O)NCc1ccco1	u	VCAM1 pot confirm=-21.0
C=C(C)CSc1nc(C)c(Cc2ccccc2)c(=O)[nH]1	-2.4
CCn1c(=O)cc(OCC(=O)NCc2ccco2)c2ccccc21	-72.3
O=C(NCCc1ccccc1F)[C@@H]1CSC2c3ccccc3C(=O)N21 (some centres not stated)	0.9
COc1ccc(OC)c(/C=C/C(=O)c2ccc(Cl)cc2)c1	-8.4
Cc1nc(-c2ccccc2)cc(N2CCCC2)n1	61.4*	VCAM1 pot confirm=-7.7
CC(C)OC(=O)c1c(-c2ccc(C(C)C)cc2)csc1NC(=O)C1CCCO1 (configuration not stated)	-8.2
CCn1c(SCC(=O)N2CCN(c3ccccc3)CC2)nnc1-c1c[nH]c2ccccc12	-7.4
COc1ccc(N2C(=O)CC(n3c(CCCCO)nc4ccccc43)C2=O)cc1 (configuration not stated)	0.6
CCOC(=O)c1cc2cc3ccccc3cc2[nH]1	21.7
SMILES	VCAM1 TNFa pot	others
COc1nn(C(C)C(=O)N2N=C(C(F)F)CC2(O)C(F)F)cc1[N+](=O)[O-] (configuration not stated)	5.7
COCCCn1c(SCC(=O)NCc2ccccc2)nc2ccccc2c1=O	-2.3
CC(NC(=O)C1CCCN(C(=O)N(C)C)C1)c1ccccc1 (configuration not stated)	65.9*	VCAM1 pot confirm=-36.0
CCOC(=O)C1=C(O)/C(=C/c2ccc(C)o2)SC1=NC(=O)c1ccccc1C	19.6
CCC(C(=O)N1CCN(c2cccc(Cl)c2)CC1)c1ccccc1 (configuration not stated)	-1.2
O=C(CSc1nnc(COc2ccccc2)n1Cc1ccco1)Nc1ccc2c(c1)OCCO2	-32.2
O=C(CN1C(=O)NC2(CCCCCCC2)C1=O)N1CCOCC1	-8.4
O=C(CCc1ccccc1)Nc1cc(C(F)(F)F)ccc1Cl	-6.6
CCOC(=O)C(NC(C)=O)(Nc1ccc(S(=O)(=O)Nc2ccncn2)cc1)C(F)(F)F (configuration not stated)	0.4
CCOC(=O)Cc1csc(/C(=N/O)C(N)=O)n1	11.9
CCOC(=O)c1cc(-c2ccccc2)sc1NC(=S)Nc1cccc(C)n1	-4.4
C/C(Cl)=C/CN1C(=O)C2C3C=CC(C3)C2C1=O (configuration not stated)	-13.1
CC1CCC2(CC1)N=C(N)Nc1nc3ccccc3n12 (configuration not stated)	-5.6
Brc1ccc(-c2nc(N/N=C/c3cccnc3)c3ccccc3n2)cc1	-41.0
CCCc1cc(C(N)=O)c(NC(C)=O)s1	30.1
CCn1nccc1C(=O)Nc1nccs1	u	VCAM1 pot confirm=-13.0
O=C(Nc1ccc(N2CCOCC2)c(Cl)c1)c1cccnc1	55.8*	VCAM1 pot confirm=-11.9
CCC1(COC(NC(=O)c2cccnc2)(C(F)(F)F)C(F)(F)F)COC1	4.3
O=C(NC(Cc1ccccc1)C(=O)O)c1ccc(S(=O)(=O)N2CCCCC2)cc1 (configuration not stated)	-4.1
CCN1CCN(C(c2cc(OC)c(OC)c(OC)c2)c2nnnn2C(C)C)CC1 (configuration not stated)	-3.3
Cc1ccnc(NC(=O)c2ccc(COc3ccc(Cl)cc3)o2)c1	3.1
CCCn1c(NC(=O)C2COc3ccccc3O2)nc2ccccc21 (configuration not stated)	-7.9
Cc1ccccc1CSc1nncn1N	-13.4
Cc1cc(C)n(-c2ccc(C(=O)OCC(=O)Nc3ccc(Cl)c(S(=O)(=O)N(C)C)c3)cc2)n1	0.3
O=C(NCc1cccs1)C1CCCN1S(=O)(=O)c1ccccc1F (configuration not stated)	-3.4
SMILES	VCAM1 TNFa pot	others
CC1N/C(=C\C(=O)c2ccccc2)N(O)C1(C)C (configuration not stated)	-6.4
Cc1cccc(CCNS(=O)(=O)c2ccc3c(c2)oc(=O)n3C)c1	110.7*	VCAM1 pot confirm=-13.9
CCN(CC)c1ccc(C2CC(=O)Nc3cc(OC)c(OC)cc32)cc1 (configuration not stated)	-24.0
COc1ccc(OCC(=O)Sc2ccc(C)cc2)cc1	7.4
O=C(CN1CCOCC1)Nc1ccc(OCc2ccccc2)cc1	0.0
COCCn1c(SCC(=O)Nc2nnc(C)s2)nnc1-c1c[nH]c2ccccc12	5.2
CCCN1C(=O)SC(CC(=O)Nc2ccc(C)cc2)C1=O (configuration not stated)	31.9
Cn1c(CN2CCOCC2)nnc1SCC(=O)Nc1nccs1	-10.9
O=C(CN1C(=O)NC2(CCCCCCC2)C1=O)NCc1ccc2c(c1)OCO2	51.2*	VCAM1 pot confirm=-11.4
CC(C)(C)C1CCC2(CC1)C(Nc1cccc(C(F)(F)F)c1)=NC(=S)N2CC#N (configuration not stated)	u	VCAM1 pot confirm=-10.0
COc1cccc(CNC(=O)c2ccc(S(=O)(=O)N3CCCC3)cc2)c1	79.5*	VCAM1 pot confirm=-17.3
CS(=O)(=O)N(Cc1ccco1)Cc1ccccc1Cl	2.2
CCOC(=O)c1cc(C)n(CCc2ccccc2)c1C	-9.0
CCN(c1ccccc1)S(=O)(=O)c1ccc(F)cc1C	12.5
O=C1C=C(O)CC(c2ccc(Cl)cc2)C1 (configuration not stated)	-2.8
O=C(c1ccccc1)c1cc2ccccc2o1	0.5
CCC(C)COC(=O)C(C#N)c1nc2ccccc2nc1N1CCCCC1 (configuration not stated)	36.0*	VCAM1 pot confirm=-17.4
CCOC(=O)Cc1nnc(NC(=O)CSc2nnc3c4ccccc4n(C)c3n2)s1	-8.2
CCCCOC(=O)Nc1nc(CC(=O)OCC)cs1	u	VCAM1 pot confirm=-6.9
Cc1cccc(-c2noc(CCc3ccccc3)n2)c1	3.2
Cn1c(SCC(=O)NCc2ccc(F)cc2)nc2ccccc21	49.9*	VCAM1 pot confirm=-2.1
CCOc1ccc(-c2nc(C#N)c(NCC(C)C)o2)cc1	2.1
c1ccc(CSc2nnc(-c3ccncc3)o2)cc1	57.6*	VCAM1 pot confirm=-12.8
CC(C)(C)c1nn(-c2ccccc2)c2[nH]c(=O)c(CNCc3ccc4c(c3)OCO4)cc12	7.1
Cc1cccc(C2CC(c3ccc(Br)cc3)Nc3nc(N)nn32)c1 (configuration not stated)	1.9
COC1(c2ccccc2)NC(=S)NN=C1c1ccccc1 (configuration not stated)	-100.0
CCOc1ccccc1C(=O)N1CCC(n2nnc3cc(C(F)(F)F)ccc32)CC1	-0.4
